Among the data in PubChem BioAssay AID651650 (Sanford-Burnham Center for Chemical Genomics, 2012) are inhibition values, retold here.

Chain of Neuropilin-1 (Homo sapiens) (O14786 whole entry, looked up): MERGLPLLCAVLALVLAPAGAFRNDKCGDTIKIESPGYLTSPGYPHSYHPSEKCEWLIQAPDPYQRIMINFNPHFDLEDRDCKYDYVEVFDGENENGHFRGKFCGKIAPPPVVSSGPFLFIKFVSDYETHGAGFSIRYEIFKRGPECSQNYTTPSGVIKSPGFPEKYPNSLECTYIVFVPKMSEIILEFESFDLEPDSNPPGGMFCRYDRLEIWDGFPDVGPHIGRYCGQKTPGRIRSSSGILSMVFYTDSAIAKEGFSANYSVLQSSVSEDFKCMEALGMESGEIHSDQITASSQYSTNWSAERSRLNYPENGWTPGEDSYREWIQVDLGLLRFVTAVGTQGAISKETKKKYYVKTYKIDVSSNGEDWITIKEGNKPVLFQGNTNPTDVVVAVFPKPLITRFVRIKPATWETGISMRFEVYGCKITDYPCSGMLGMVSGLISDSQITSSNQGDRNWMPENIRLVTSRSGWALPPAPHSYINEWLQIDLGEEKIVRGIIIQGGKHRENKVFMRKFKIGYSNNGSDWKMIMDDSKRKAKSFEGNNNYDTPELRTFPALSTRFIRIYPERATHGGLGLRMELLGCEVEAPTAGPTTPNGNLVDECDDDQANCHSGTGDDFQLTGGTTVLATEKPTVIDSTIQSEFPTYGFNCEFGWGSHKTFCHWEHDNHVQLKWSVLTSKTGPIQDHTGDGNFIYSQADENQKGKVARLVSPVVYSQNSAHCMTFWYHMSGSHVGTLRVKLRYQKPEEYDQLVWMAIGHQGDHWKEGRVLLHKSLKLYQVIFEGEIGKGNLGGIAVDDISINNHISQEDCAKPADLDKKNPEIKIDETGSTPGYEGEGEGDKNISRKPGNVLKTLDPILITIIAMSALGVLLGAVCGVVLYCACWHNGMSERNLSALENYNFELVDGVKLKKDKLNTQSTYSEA

This assay concerns the target Neuropilin-1 (Homo sapiens) (UniProt O14786). Nature of the assay: blockers of CendR peptide binding to NRP-1 – biochemical, FP and AlphaScreen panel, dose response (AID 651650). Particulars: NRP-1 b1b2 / RPARPAR peptide binding, FP or AlphaScreen; run 1, at 100 µM (top of the series).
With `CCOC(=O)C1CCN(Cc2ccc3ccccc3c2)CC1`, the inhibition (as a rule, the relative decrease from the control value, in per cent) was found to be 52.3%.
As for `Cc1ccc(C(=O)Nc2ccccc2-c2ccccc2)cc1S(=O)(=O)Nc1ccccc1`, the inhibition came out at 32.1%.
`O=C(Cc1ccccc1Cl)N1CCOCC1`: the inhibition came to 25.2%.
On to `Oc1ccc(-c2nc3ncccn3c2Nc2ccc3c(c2)OCO3)cc1`, for which the inhibition stood at 41.8%.
With `CC(=O)NCCNc1nc(NC(C)C)nc2ccsc12` the figure was -4.88%; with `CC(C)Oc1ccc(F)cc1-c1cc(C(=O)NCc2ccc(F)cc2)[nH]n1`, 16%.
With `O=C1CCN(Cc2ccccc2)S(=O)(=O)c2ccccc21` the figure was 54%; with `COc1ccc([C@H]2/C=C\CN(C(=O)C3CC3)[C@@H](C)C(=O)N2Cc2ccc(F)cc2)cc1`, 30.1%; with `CN(C(=O)COC(=O)c1cnc(Cl)c(Cl)c1)C1CCCCC1`, 49.2%.
Consider `CC(Oc1ccccc1)C(=O)NC1=NCCS1` (stereo not given), for which the inhibition was determined as 51.9%.
Consider `CC(=O)N1CCSc2ccc(S(=O)(=O)Nc3ccc(C)cc3)cc21`, for which the inhibition came to 47.7%.
For `CC(C)(C)n1cnc2cc(NC(=O)c3ccccc3)ccc21`, the inhibition amounted to 95.9%.
On to `CCc1ccc(OC(=O)CN2C(=O)c3ccccc3C2=O)cc1`, for which the inhibition is 76.9%.
As for `Nc1ncnc2[nH]c(=S)[nH]c12`, the inhibition was -4.05%.
With `CCN(CC)C(=O)c1cccc(-c2csc(C(NC(C)=O)c3cccc(OC)c3)n2)c1` (stereo not given) the figure was 18.7%.
With `CN(Cc1ccccc1)C(=O)c1nc[nH]c1C(=O)N1CCN(C(=O)OC(C)(C)C)CC1` the figure was 53.3%; with `Cc1ccc(NC(=S)N2CCN(Cc3ccccc3)CC2)cc1`, -7.69%; with `COC(=O)c1ccc(Cn2nnc3c(=O)[nH]c(C4CCCN(S(=O)(=O)c5cccc(Cl)c5)C4)nc32)cc1` (stereo not given), 35.3%.
For the compound `C=CCN(CC=C)C(=O)C1CC(=O)N(c2ccc(Br)cc2)C1` (stereo not given), the inhibition was -4.22%.
In the case of `Cc1nc(Nc2ccc(S(N)(=O)=O)cc2)oc1C` it was 60.3%.
